# Reference: PubChem BioAssay (Tox21)
# Inconclusive results are not listed. Where a call stands in place of a potency, no number is given. Calls of active or inactive are those of the source. Calls follow the shape of the dose curve; as a rule, active = well fitted inhibition curve with a large enough effect in the signal ratio in the repeat runs (not every such curve was filed as active); inconclusive = weak or mixed curves, or effect the other way; inactive = no such curve, though single readings can be large or run the other way; the % refers to the signal ratio.
# Biological target: Peroxisome proliferator-activated receptor delta (Homo sapiens) (UniProt Q03181)
# Assay: qHTS assay to identify small molecule antagonists of the peroxisome proliferator-activated receptor delta (PPARd) signaling pathway (AID 743215);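 also: cells stimulated with agonist L165041 at 300 nM final during compound exposure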
# Conditions: HEK293H PPARd-UAS-bla, beta-lactamase FRET ratio, antagonist, 17 h; series mostly up to 62 µM
# Source text: U.S. Tox21 Program National Center for Advancing Translational Sciences [NCATS] NIH Chemical Genomics Center [NCGC] U.S. Environmental Protection Agency [EPA] National Institutes of Environmental Health Sciences [NIEHS] National Toxicology Program [NTP] U.S. Food and Drug Administration [FDA] Tox21 Assay Overview: The peroxisome proliferator-activated receptors (PPARs) are lipid-activated transcription factors of the nuclear receptor superfamily with three distinct subtypes namely PPAR alpha, PPAR delta (PPARd) and PPAR gamma. All these subtypes heterodimerizes with Retinoid X receptor (RXR) and have different physiological functions. […] To identify the compounds that inhibit PPAR-delta signaling, GeneBLAzer PPAR delta UAS-bla HEK293H cell line (Invitrogen, Carlsbad, CA, USA) containing a beta-lactamase reporter gene under the control of an Upstream Activator Sequence (UAS) was used to screen the Tox21 compound library.
# Tox21 Assay Protocol Summary: PPARd-bla cells were dispensed at 3000 cells/5uL/well in 1536-well black wall/clear bottom plates using a Multidrop Combi (Thermo Fisher Scientific, Waltham, MA) dispenser. After the assay plates were incubated at 37 C and 5% CO2 for 5 h, 23 nL of compounds dissolved in DMSO, positive controls or DMSO only was transferred to the assay plate by a Pintool station (Kalypsys, San Diego, CA), followed by addition of 1ul L165041 (300 nM, final concentration in the wells). The assay plates were incubated at 37 C for 17 h, and then 1 uL of LiveBLAzerTM B/G FRET substrate was added using a Bioraptr Flying Reagent Dispenser (FRD) workstation (Beckman Coulter, Indianapolis, IN, USA). The assay plates were incubated at room temperature for 2 h and fluorescence intensity was measured by an Envision plate reader (PerkinElmer, Shelton, CT).
# Potency is read from the fitted curve at half-maximal effect.
# Peroxisome proliferator-activated receptor delta (Homo sapiens), sequence (Q03181 whole entry, looked up): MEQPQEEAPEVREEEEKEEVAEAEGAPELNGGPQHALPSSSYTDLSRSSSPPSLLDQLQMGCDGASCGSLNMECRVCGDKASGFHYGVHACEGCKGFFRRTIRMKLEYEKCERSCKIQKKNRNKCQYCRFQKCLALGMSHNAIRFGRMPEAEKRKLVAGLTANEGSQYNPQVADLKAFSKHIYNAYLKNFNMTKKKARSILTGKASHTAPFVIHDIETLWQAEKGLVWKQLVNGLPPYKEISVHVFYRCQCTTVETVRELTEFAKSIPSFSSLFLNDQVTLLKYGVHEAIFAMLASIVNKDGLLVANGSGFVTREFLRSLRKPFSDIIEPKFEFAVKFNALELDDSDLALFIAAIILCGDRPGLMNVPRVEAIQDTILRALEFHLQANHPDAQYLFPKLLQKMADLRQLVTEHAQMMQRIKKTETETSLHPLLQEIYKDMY
row,SMILES,Potency
1,CN[C@@H](C)[C@H](O)c1ccccc1,inactive
2,CCOP(=S)(S)OCC,inactive
3,CC(C)(C)NCC(O)c1cc(Cl)c(N)c(C(F)(F)F)c1 (stereo not given),inactive
4,CCCN(CCC)C(=O)Cc1c(-c2ccc(Cl)cc2)nc2ccc(Cl)cn12,inactive
5,SCc1ccccc1,inactive
6,CN(C1CCCCC1)C1CCCCC1,inactive
7,Cc1cnc(C2=NC(C)(C(C)C)C(=O)N2)c(C(=O)O)c1 (stereo not given),inactive
8,C=CC(=O)NC(C)(C)CC(C)=O,inactive
9,COc1ccc(C(=O)c2c(C)n(CCN3CCOCC3)c3ccccc23)cc1,inactive
10,O=C(O)c1cc(I)cc(I)c1I,inactive
11,O=C(O)C(Cl)(Cl)Br,inactive
12,COC(=O)Cc1ccccc1,inactive
13,CC(C)[C@@H](C(=O)O[C@@H](C#N)c1cccc(Oc2ccccc2)c1)c1ccc(Cl)cc1,inactive
14,C=C(C)C(=O)OCCCCOC(=O)C(=C)C,inactive
15,CCCCC(CC)CO[N+](=O)[O-] (stereo not given),inactive
16,Nc1c(Br)cc(Br)c2c1C(=O)c1ccccc1C2=O,inactive
17,Clc1ccc2ccccc2c1,inactive
18,CCC1(CCC(C)C)C(=O)NC(=O)NC1=O,inactive
19,COc1ccccc1N1CCNCC1,inactive
20,CCOc1cccc(C2(N3CCN(c4ccccc4)CC3)CCC(C)CC2)c1 (stereo not given),inactive

row,SMILES,Potency
1,O=[N+]([O-])c1cc(Cl)c(Cl)cc1Cl,inactive
2,CC(C)c1ccc(NC(=O)N(C)C)cc1,inactive
3,CC(Oc1cccc(Cl)c1)C(=O)O (stereo not given),inactive
4,CNC(=O)Oc1cccc(N=CN(C)C)c1,inactive
5,OCCSSCCO,inactive
6,C1CS1,inactive
7,O=C(Cc1ccccc1)OCCc1ccccc1,inactive
8,C1CCNCC1,inactive
9,C[C@H]1[C@@H]2Cc3ccc(O)cc3[C@@]1(C)CCN2C,inactive
10,CN(C)c1ccc(N=O)cc1,21.9 µM (active)
11,O=C1c2ccccc2C(=O)N1SC(Cl)(Cl)Cl,19.5 µM (active)
12,COC1CC(=C(c2cccs2)c2cccs2)C[N+](C)(C)C1 (stereo not given),inactive
13,CC(Oc1cc(Cl)c(Cl)cc1Cl)C(=O)O (stereo not given),inactive
14,FC(F)OC(F)(F)C(F)Cl (stereo not given),inactive
15,Cc1ccccc1,inactive
16,CC(=O)OC(c1ccccc1)C(Cl)(Cl)Cl (stereo not given),inactive
17,O=C(CCl)CCl,inactive
18,CCCN(CCC)c1c([N+](=O)[O-])cc(C(C)C)cc1[N+](=O)[O-],inactive
19,c1ccc2sc(SNC3CCCCC3)nc2c1,inactive
20,O=S(=O)(c1ccccc1)c1ccccc1,inactive
